Results published in PubChem BioAssay.
Calls of active or inactive are those of the source.

Assays:
[1] = tested on: Plasmodium falciparum Sir2 (PF13_0152, Sir2A); assay: pfSir2 binders on small-molecule microarrays, primary screen, biochemical, small-molecule microarray, 635 nm fluorescence (AID 1098); settings: small-molecule microarray binding, fluorescence 635 nm; higher = more signal;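 note: score merges spot fluorescence intensity with its signal-to-noise ratio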
[2] = small-molecule microarray binders of probe aDKK1, primary screen, biochemical, biotinylated probe, 635/667 nm fluorescence (AID 1099); settings: higher = more signal;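 note: score merges 667nm spot fluorescence with signal to noise across triplicate slides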
[3] = small-molecule microarray binders of probe aCHRDL2, primary screen, biochemical, biotinylated probe, 635/667 nm fluorescence (AID 1100); settings: higher = more signal
[4] = splicing luciferase reporter signal modulators, primary screen, spliceosome inhibition project, cell-based, HEK293, splice +/- reporter (AID 1101); settings: luminescence, 24 h, higher = more signal, called active from +8 up or from −8 down;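 note: HEK293 cells carrying a splicing-competent luciferase reporter gene; test concentration not given here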
[5] = target: Fibroblast growth factor 10 (Homo sapiens) (UniProt O15520); assay: FGF10 binders on small-molecule microarrays, primary screen, biochemical, small-molecule microarray, 635 nm fluorescence (AID 1102); settings: FGF10 binding, fluorescence 635 nm, higher = more signal
Chain of Fibroblast growth factor 10 (Homo sapiens) (O15520 whole entry, looked up): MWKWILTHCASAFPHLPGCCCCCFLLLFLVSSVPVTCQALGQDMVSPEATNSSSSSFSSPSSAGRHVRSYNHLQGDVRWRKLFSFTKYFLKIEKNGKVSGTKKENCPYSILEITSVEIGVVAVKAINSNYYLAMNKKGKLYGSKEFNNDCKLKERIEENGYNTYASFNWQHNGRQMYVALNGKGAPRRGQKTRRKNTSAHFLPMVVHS

[6] = tested on: glycogen synthase kinase-3 (GSK3A per assay name; protocol says GSK3B); assay: GSK3 binders on small-molecule microarrays, primary screen, biochemical, small-molecule microarray, 635 nm fluorescence, GSK3A (AID 1103); settings: small-molecule microarray binding, fluorescence 635 nm; higher = more signal; note: the record names both GSK3A and GSK3B
[7] = target: Epidermal growth factor receptor (Homo sapiens) (UniProt P00533); assay: EGFR binders on small-molecule microarrays, primary screen, biochemical, small-molecule microarray, 635 nm fluorescence (AID 1104); settings: EGFR binding, higher = more signal;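 note: score merges 667 nm emission intensity with spot signal to noise over triplicate slides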
Chain of Epidermal growth factor receptor (Homo sapiens) (P00533 whole entry, looked up): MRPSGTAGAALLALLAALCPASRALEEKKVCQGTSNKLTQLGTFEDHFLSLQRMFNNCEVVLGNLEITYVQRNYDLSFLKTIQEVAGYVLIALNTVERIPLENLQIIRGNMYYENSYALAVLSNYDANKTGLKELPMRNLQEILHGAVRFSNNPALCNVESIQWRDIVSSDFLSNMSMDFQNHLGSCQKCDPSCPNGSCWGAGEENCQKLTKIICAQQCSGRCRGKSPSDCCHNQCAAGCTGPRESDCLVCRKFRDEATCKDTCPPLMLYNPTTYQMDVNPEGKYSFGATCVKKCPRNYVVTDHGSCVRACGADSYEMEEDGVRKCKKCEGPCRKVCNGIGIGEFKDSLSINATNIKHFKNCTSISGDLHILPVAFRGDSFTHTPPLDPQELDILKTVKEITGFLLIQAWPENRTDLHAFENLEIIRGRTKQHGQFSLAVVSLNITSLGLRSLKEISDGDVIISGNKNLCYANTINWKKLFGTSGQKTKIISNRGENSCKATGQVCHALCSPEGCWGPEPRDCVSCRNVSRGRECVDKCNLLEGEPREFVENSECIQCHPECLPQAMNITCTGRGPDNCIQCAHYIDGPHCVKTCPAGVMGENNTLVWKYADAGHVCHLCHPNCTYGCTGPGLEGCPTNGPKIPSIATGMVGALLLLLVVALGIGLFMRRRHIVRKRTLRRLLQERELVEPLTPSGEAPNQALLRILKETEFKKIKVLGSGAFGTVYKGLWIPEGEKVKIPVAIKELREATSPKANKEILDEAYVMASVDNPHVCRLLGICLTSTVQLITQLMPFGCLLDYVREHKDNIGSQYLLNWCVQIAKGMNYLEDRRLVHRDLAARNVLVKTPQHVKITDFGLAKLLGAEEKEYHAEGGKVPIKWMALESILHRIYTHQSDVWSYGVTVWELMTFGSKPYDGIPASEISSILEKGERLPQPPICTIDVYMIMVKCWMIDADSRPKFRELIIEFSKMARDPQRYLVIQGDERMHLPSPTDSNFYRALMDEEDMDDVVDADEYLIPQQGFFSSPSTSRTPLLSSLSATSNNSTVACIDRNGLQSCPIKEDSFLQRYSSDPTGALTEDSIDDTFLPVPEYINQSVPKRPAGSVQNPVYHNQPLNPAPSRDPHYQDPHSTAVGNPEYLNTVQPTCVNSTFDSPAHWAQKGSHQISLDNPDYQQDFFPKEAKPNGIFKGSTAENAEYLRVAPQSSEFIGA

[8] = target: Follistatin-related protein 3 (Homo sapiens) (UniProt O95633); assay: FSTL3 binders on small-molecule microarrays, primary screen, biochemical, small-molecule microarray, 635 nm fluorescence (AID 1105); settings: FSTL3 binding, higher = more signal;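 note: score merges emission near 667 nm and signal to noise per printed spot across three slides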
Chain of Follistatin-related protein 3 (Homo sapiens) (O95633 whole entry, looked up): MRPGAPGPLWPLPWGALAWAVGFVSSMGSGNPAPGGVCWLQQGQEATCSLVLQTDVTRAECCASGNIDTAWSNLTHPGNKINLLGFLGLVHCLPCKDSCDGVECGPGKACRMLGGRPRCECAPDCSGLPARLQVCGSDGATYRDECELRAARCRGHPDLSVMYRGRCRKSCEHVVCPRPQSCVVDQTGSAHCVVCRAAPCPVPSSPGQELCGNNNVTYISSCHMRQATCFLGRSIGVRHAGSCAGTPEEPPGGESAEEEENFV

[9] = target: Dickkopf-related protein 1 (Homo sapiens) (UniProt O94907); assay: DKK1 binders on small-molecule microarrays, primary screen, biochemical, small-molecule microarray, 635 nm fluorescence scan (AID 1106); settings: DKK1 binding, higher = more signal;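 note: score merges emission near 667 nm with signal to noise over three replicate slides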
Chain of Dickkopf-related protein 1 (Homo sapiens) (O94907 whole entry, looked up): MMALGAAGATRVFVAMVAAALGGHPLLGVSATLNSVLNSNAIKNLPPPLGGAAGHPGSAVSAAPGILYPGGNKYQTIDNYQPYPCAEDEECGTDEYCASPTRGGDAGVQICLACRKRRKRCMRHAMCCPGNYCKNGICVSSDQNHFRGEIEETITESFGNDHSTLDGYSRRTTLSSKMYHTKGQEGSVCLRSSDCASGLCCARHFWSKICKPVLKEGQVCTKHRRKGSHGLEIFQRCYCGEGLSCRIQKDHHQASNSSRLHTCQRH

[10] = tested on: Inhibin beta A chain (activin A); assay: INHBA (activin A) binders on microarrays, primary screen, biochemical, small-molecule microarray, 635 nm fluorescence scan (AID 1107); settings: small-molecule microarray binding, higher = more signal;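 note: mouse activin A protein probed at 4.33 µg/mL on printed slides; score merges bound-protein fluorescence near 667 nm with spot signal-to-noise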
[11] = tested on: Human papillomavirus type 1a protein E7 (residues 44-93); assay: HPV1a E7 fragment binders on microarrays, primary screen, biochemical, small-molecule microarray, residues 44-93, 635 nm fluorescence (AID 1108); settings: small-molecule microarray binding, fluorescence 635 nm; higher = more signal;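 note: E7 fragment applied at 1 µg/mL in TBST for 1 h at 4 C; score combines spot fluorescence with its signal to noise ratio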
[12] = modulators of HCV replicon luciferase signal, primary screen, HCV replication inhibitor project, Huh7 cells, luciferase reporter (AID 1109); settings: 48 h, higher = more signal;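 note: huh7 hepatoma cells harbouring a luciferase neomycin HCV replicon reporter; luciferase luminescence as measure of HCV replicon replication; test concentration not given here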
[13] = target: Left-right determination factor 2 (Homo sapiens) (UniProt O00292); assay: LEFTY2 binders on small-molecule microarrays, primary screen, biochemical, small-molecule microarray, 635 nm fluorescence scan (AID 1110); settings: LEFTY2 binding, higher = more signal
Chain of Left-right determination factor 2 (Homo sapiens) (O00292 whole entry, looked up): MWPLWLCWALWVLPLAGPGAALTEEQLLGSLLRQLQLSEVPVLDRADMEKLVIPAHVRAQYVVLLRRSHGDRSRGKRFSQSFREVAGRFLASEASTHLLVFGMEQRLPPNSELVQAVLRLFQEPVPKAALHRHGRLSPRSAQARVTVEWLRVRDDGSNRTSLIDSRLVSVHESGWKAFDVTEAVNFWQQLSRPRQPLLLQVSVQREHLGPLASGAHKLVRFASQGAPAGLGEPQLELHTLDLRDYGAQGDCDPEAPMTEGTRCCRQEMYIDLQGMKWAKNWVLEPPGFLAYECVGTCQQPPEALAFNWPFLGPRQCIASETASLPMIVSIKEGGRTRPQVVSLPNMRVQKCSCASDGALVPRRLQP

[14] = target: Calmodulin-1 (Homo sapiens) (UniProt P0DP23); assay: CALM1 binders on microarrays, EGTA buffer, profiling panel, biochemical, small-molecule microarray, Cy5-labelled CALM1 (AID 1111); settings: Cy5-CALM1 binding fluorescence, higher = more signal;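 note: labelled calmodulin applied in Tris saline Tween buffer holding calcium plus EGTA and DTT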
[15] = target: Calmodulin-1 (Homo sapiens) (UniProt P0DP23); assay: calcium-bound CALM1 binders on microarrays, profiling panel, artefact control for SMM control-protein annotation, biochemical, small-molecule microarray, Cy5-labelled CALM1, plus calcium (AID 1112); settings: Cy5-CALM1 binding fluorescence, higher = more signal;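 note: score merges spot fluorescence with signal to noise from triplicate slides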
[16] = small-molecule microarray binders of probe aWnt5a, primary screen, biochemical, biotinylated probe, 635/667 nm fluorescence (AID 1113); settings: higher = more signal;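 note: score merges 667 nm fluorescence intensity with signal-to-noise per printed feature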
[17] = small-molecule microarray binders of probe aShh, primary screen, biochemical, biotinylated probe, 635/667 nm fluorescence (AID 1114); settings: higher = more signal;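 note: probe is biotin-labelled aShh protein from a stem cell growth factor screen; measures binding of labelled protein to compounds printed on the slide; score merges feature fluorescence at 667 nm with signal-to-noise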
[18] = small-molecule microarray binders of probe aNog, primary screen, biochemical, biotinylated probe, 635/667 nm fluorescence (AID 1115); settings: higher = more signal;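 note: probe is biotinylated aNog protein used at 0.15 µg/mL for 1 h at 4 C; z-score combines 667 nm fluorescence of each spot with its signal to noise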
[19] = target: Torsin-1A-interacting protein 1 (Homo sapiens) (UniProt Q5JTV8); assay: LAP1 binders from COS7 cell lysate, primary screen, small-molecule microarray, 635/667 nm fluorescence (AID 1116); settings: COS7-hLAP1 lysate binding, 635 nm fluorescence, higher = more signal
Chain of Torsin-1A-interacting protein 1 (Homo sapiens) (Q5JTV8 whole entry, looked up): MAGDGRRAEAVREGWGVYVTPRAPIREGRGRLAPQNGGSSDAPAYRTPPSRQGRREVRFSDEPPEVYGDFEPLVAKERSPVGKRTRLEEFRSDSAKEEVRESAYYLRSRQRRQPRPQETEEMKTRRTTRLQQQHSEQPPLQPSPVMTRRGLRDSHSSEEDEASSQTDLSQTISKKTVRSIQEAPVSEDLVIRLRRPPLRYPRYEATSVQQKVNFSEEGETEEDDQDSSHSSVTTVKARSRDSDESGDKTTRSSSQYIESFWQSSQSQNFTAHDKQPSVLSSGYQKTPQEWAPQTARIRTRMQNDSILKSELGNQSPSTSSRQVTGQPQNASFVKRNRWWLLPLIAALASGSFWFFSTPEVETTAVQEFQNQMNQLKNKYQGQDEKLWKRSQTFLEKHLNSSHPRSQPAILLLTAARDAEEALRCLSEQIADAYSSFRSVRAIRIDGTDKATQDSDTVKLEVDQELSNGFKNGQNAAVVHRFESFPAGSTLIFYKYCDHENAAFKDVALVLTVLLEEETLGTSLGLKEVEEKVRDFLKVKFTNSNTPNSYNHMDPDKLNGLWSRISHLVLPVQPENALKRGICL

[20] = target: Alpha-bungarotoxin (Bungarus multicinctus) (UniProt P60615); assay: alpha-bungarotoxin binders on microarray, profiling panel, artefact control for SMM control protein annotation, biochemical, small-molecule microarray, Alexa647 label, 635/667 nm fluorescence (AID 1117); settings: alpha-BTX-A647 binding fluorescence, higher = more signal
Chain of Alpha-bungarotoxin (Bungarus multicinctus) (P60615 whole entry, looked up): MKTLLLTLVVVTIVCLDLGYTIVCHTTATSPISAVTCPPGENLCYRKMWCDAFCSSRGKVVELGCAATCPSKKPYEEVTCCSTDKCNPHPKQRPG

| SMILES | composite z-score [1] | composite z-score [2] | composite z-score [3] | z-score [4] | composite z-score [5] | composite z-score [6] | composite z-score [7] | composite z-score [8] | composite z-score [9] | composite z-score [10] | composite z-score [11] | z-score [12] | composite z-score [13] | composite z-score [14] | composite z-score [15] | composite z-score [16] | composite z-score [17] | composite z-score [18] | composite z-score [19] | composite z-score [20] |
| --- | --- | --- | --- | --- | --- | --- | --- | --- | --- | --- | --- | --- | --- | --- | --- | --- | --- | --- | --- | --- |
| COC(=O)[C@@]1(Cc2ccc(F)cc2)[C@@H]2C(=CC(=O)[C@H]2CC(=O)C(=O)N2CCCC2)CN1C(=O)c1ccccc1 | 0.9 | 1.72 | 0.978 | -4.12 (inactive) | 1.48 | 0.573 | 1.36 | 1.39 | 0.467 | 1.19 | 1.47 | -2.78 | 0.643 | 1.38 | -0.24 | 0.625 | 0.761 | 2.06 | 1.25 | 0.683 |
| COC(=O)[C@@]1(Cc2ccccc2)[C@H]2c3cc(C(=O)N(C)C)n(CCF)c3C[C@H]2CN1C(=O)c1ccccc1 | 1.56 | 1.27 | 1.42 | -1.72 (inactive) | -0.0624 | 0.0979 | -0.469 | 0.0598 | -1.23 | -0.711 | 0.233 | -1.66 | -0.555 | 2.8 | 1.31 | -0.0118 | -0.305 | -0.52 | 3.08 | 1.43 |
| COC(=O)[C@]1(Cc2ccccc2CN=[N+]=[N-])N=C(c2ccc(OCCCO)cc2)O[C@@H]1c1ccccc1N=[N+]=[N-] | 0.973 | -0.507 | 0.172 | -0.346 (inactive) | 0.267 | 0.135 | -0.296 | -0.332 | -0.268 | 1.08 | -0.131 | -2.65 | -0.0976 | -0.0209 | -0.307 | -0.0346 | -0.018 | 1.03 | 0.963 | 0.37 |
| C=CCN1C(=O)[C@]2(O[C@H](CCO)[C@@H]([Si](C)(C)c3ccc(OC)cc3)[C@@H]2C)c2cc(N3C(=O)c4ccccc4Oc4ccccc43)ccc21 | 1.16 | -0.252 | 0.117 | -1.38 (inactive) | 0.402 | 0.209 | 0.0038 | 0.255 | 0.107 | 0.206 | 1.3 | -5.05 | 0.28 | 1.2 | 0.323 | -0.0203 | -0.0709 | -0.158 | -0.0465 | 0.378 |
| O=C/C=C/c1ccc(-c2ccccc2)cc1 | -0.821 | -0.241 | 0.149 | -1.04 (inactive) | 0.141 | -0.1 | 0.005 | 0.0445 | -0.14 | 1.1 | -1.06 | 0.861 | 0.435 | -0.501 | -0.524 | -0.129 | -0.341 | -0.739 | -0.0833 | 0.27 |
| O=C(NCC(F)(F)F)[C@@H]1c2ccccc2C(=O)N(Cc2cc(C(F)(F)F)cc(C(F)(F)F)c2)[C@H]1c1ccc(CO)cc1 | 1.78 | -0.207 | 0.272 | 0.245 (inactive) | 0.728 | -0.137 | -0.284 | -0.145 | 0.382 | 0.0807 | 0.236 | -1.04 | -0.244 | -0.0722 | 0.122 | 0.0377 | -0.0035 | -0.103 | 0.653 | 0.0956 |
| O=C(NC1CC1)[C@@H]1c2ccccc2C(=O)N(C2CCCCC2)[C@H]1c1ccc(CO)cc1 | 0.891 | 1.84 | 0.989 | -0.496 (inactive) | 0.055 | 0.286 | 0.0989 | 0.208 | 0.139 | -0.24 | 0.178 | -2.14 | 0.0863 | 0.576 | 0.109 | -0.176 | -0.321 | -0.16 | 0.482 | 1.5 |
| COc1ccc([Si](C)(C)[C@H]2[C@H](CC(=O)N3CCC[C@H]3CO)O[C@@]3(C(=O)N(C)c4c(Br)cc(C)cc43)[C@@H]2C)cc1 | 1.91 | 0.94 | 0.244 | 0.00593 (inactive) | 1.5 | 1.32 | 0.775 | 1.16 | 1.08 | 1.34 | 1.45 | -2 | 0.946 | 0.783 | 0.339 | 1.19 | 1.28 | 0.241 | 0.128 | 1.26 |
| C=CCNC(=O)[C@H]1[C@@H]2C(=O)O[C@@H](c3ccccc3)[C@@H](c3ccccc3)N2[C@@H](c2ccc(O)cc2)[C@]12C(=O)Nc1ccccc12 | 0.524 | 0.46 | 0.501 | -0.592 (inactive) | 0.28 | -0.471 | -0.705 | -0.693 | -0.101 | 0.169 | 0.864 | -0.462 | -0.588 | 0.51 | 0.0876 | -0.148 | -0.0769 | -0.0089 | 1.33 | 0.269 |
| CN1C2C=C(c3ccc(CO)cc3)C(C3C(=O)N(C(N)=O)C(=O)C32)C1C1CC1 (stereo not given) | 0.261 | -0.202 | 0.0427 | 0.0567 (inactive) | -0.241 | -0.32 | -0.127 | -0.722 | -0.188 | -0.586 | 0.249 | -0.31 | -0.423 | -0.273 | -0.915 | -0.176 | -0.229 | -0.226 | 0.192 | 0.334 |
| COC(=O)C(CC#Cc1ccc2c(c1)[C@]1(C(=O)N2)[C@H](c2ccccc2OCCO)N2[C@H](c3ccccc3)[C@H](c3ccccc3)OC(=O)[C@H]2[C@@H]1C(=O)N1CCN(c2ncccn2)CC1)C(=O)OC | 1.01 | -0.216 | -0.145 | -0.376 (inactive) | 0.683 | 1.29 | 0.484 | 1.27 | 0.891 | 0.143 | 1.37 | -2.63 | 0.595 | 0.999 | -0.154 | -0.152 | 0.178 | -0.158 | 0.664 | 0.876 |
